Rows were chosen to be rich in hits. Some 21% of all compounds tested hit in one or more screens of this group.
DRD3 agonist: agonists of human D3 dopamine receptor. max activation, %. AID 652048. P35462. 410,000 tested, 0.58% active. D3R DiscoveRx beta-arrestin cells, luminescence, 90 min; in the data active = max activation above about 30%; note: 0% is about no effect
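Agonist mode: compounds and dopamine controls were applied to plated cells for 90 min at 37 degrees C after an overnight attachment at 1500 cells/well. Luminescent read-out followed 30 - 60 minutes at room temperature with DiscoveRx detection reagent.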
DRD3 antagonist: D3 dopamine receptor (human) antagonism | D3R cells, DiscoveRx beta-arrestin luminescence, antagonist mode; active compounds read low | max response, negative = inhibition, % | 360,000 tested, 2.5% active | AID 652054; in the data active = max response below about -50%; inconclusive = no clear call, values can overlap the other calls; note: % is set by controls: 0 for no effect and ±100 for the full control effect
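Cells expressing the human receptor were seeded at 1500 cells/well, incubated overnight at 37 degrees C in 5% CO2, then exposed to library compounds with dopamine controls for 90 minutes at 37 degrees C before luminescent detection.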
TDP1 cell CPT: growth inhibition of DT40 Tdp1-/-;hTDP1 cells with camptothecin (screen for TDP1 inhibitors). chicken DT40 Tdp1-/-;hTDP1 cells + 20 nM CPT, ATP luminescence, 48 h. Potency, µM (titrated, usually from 46.2 µM), for the others: at the highest dose activity change, negative = growth inhibition, most hits filed as inhibitors. 420,000 tested, 12% active. AID 686979; note: potency is the fitted concentration of half-maximal effect; % is set by controls: 0 for no effect and ±100 for the full control effect; nearly all actives have a fitted effect of over 55% in size
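Chicken DT40 Tdp1-/- cells complemented with human TDP1, 400 cells/well, exposed to compounds plus 20 nM camptothecin for at least 48 h at 37 C; viability read as ATP content by CellTiter-Glo luminescence.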
ClpP mod: qHTS Assay for Activators of ClpP; ATP-dependent Clp protease proteolytic subunit (Bacillus subtilis (strain 168)), P80244; purified B. subtilis ClpP, FRET peptide cleavage, 20 min; Potency, µM (series often up to 57.5 µM), for the others: top-dose activity change, negative = active; 340,000 tested, 1.9% active; AID 651965, 2013; active = well fitted falling curve with a large enough effect; inconclusive = small, poorly fitted or top-dose-only effect; inactive = no such curve, though single readings can be large or run the other way; note: potency is the fitted concentration of half-maximal effect; the source files actives as falling curves though it sought activators and does not explain the sign; nearly all actives have a fitted effect of over 65% in size
Target sequence (P80244 whole entry, looked up): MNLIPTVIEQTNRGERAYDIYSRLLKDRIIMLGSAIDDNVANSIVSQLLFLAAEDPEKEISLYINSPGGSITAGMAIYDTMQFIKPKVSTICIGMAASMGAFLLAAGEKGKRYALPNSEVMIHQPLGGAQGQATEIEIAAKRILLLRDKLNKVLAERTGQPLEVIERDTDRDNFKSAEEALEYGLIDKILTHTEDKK
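Buffer: 100 mM Tris/HCl pH8, 100 mM KCl, 0.05% low protease BSA, 2.5% glycerol, 0.01% Tween-20. ClpP 10 microg/mL final; 20 min RT; delta FRET normalized to ADEP and DMSO controls.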
TDP1 cell noCPT: qHTS for Inhibitors of human tyrosyl-DNA phosphodiesterase 1 (TDP1): qHTS in cells in absence of CPT; Potency, µM (series often up to 46.2 µM), for the others: top-dose activity change, negative = growth inhibition, most hits filed as inhibitors; DT40 Tdp1-/- hTDP1 cells, no CPT, ATP luminescence, 48 h; AID 686978, 2013; 420,000 tested, 15% active; note: potency is the fitted concentration of half-maximal effect; % is set by controls: 0 for no effect and ±100 for the full control effect; nearly all actives have a fitted effect of over 55% in size
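Growth kinetics read by CellTiter-Glo luminescence after ≥48 hr at 37 °C. Cells: DT40 Tdp1-/- stably carrying human TDP1, 400 per well, compound exposure in the absence of CPT (DMSO vehicle).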
IL-1B inflam inh: inflammasome signaling inhibition, IL-1 beta readout. activity change, % at 57.5 µM. 360,000 tested, 4.7% active. THP-1 LPS/ATP IL-1B secretion, AlphaLISA, 16 h; active compounds read low; in the data active = activity change below about -50%; inconclusive = mostly about -30% to -49%; note: % is set by controls: 0 for no effect and ±100 for the full control effect
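THP-1 cells pretreated 1 hr with compounds (up to 57.5 uM final), then stimulated with LPS (250 ng/mL final) plus ATP (1.25 mM final); secreted IL-1B measured by AlphaLISA after 16 hr, decreased signal indicating inhibition.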
The depositor's hits bear a star; ? = inconclusive; . = not tested or not shown; [ ] = remark or other dose. Unless noted, calls come from the whole dose curve; as a rule, active = well fitted inhibition curve with a large enough effect; inconclusive = small, poorly fitted or top-dose-only effect; inactive = flat fitted curve, though single readings scatter.

SMILES	DRD3 agonist	DRD3 antagonist	TDP1 cell CPT	ClpP mod	TDP1 cell noCPT	IL-1B inflam inh
CCCOC(=O)c1ccc(NC(=O)c2cccc(S(=O)(=O)N3CCN(C(C)=O)CC3)c2)cc1	3	-8	?	.	16µM*	-2
O=C(COC(=O)c1cc(-c2ccccc2)nc2ccccc12)Nc1ccc2c(c1)OCO2	1	-7	-5%	52%	0%	-2
COc1cc(/C=C/C(=O)OCC(=O)Nc2ccc3c(c2)OCO3)ccc1O	10	-11	?	-20%	-26%	6
CCOC(=O)C1CCCN(CCC(=O)Nc2ccc(C)cc2)C1 (configuration not stated)	-7	-71*	-5%	-5%	-8%	-18
COCC(=O)N1CCC2(CCN(Cc3ccccc3OC)CC2)CC1	.	.	5%	.	-9%	.
CCOC(=O)N1CCC(NC(=O)c2cc(S(=O)(=O)NCCc3ccccc3)ccc2F)CC1	4	-3	?	1%	?	-11
COc1ccc(C(=O)NCCn2cc(SCc3cccc(F)c3)c3ccccc32)cc1OC	8	.	9.2µM*	-4%	4.6µM*	.
N#Cc1nc(-c2ccc(OCc3ccc(Cl)cc3)cc2)oc1NCCCn1ccnc1	0	-29	?	25µM*	?	-25
Cc1ccc(C(=O)Cc2ccccc2)c(O)c1	-3	-24	2%	.	-7%	-19
COc1ccc(C2c3ccc4ccccc4c3Oc3ncn(Cc4ccco4)c(=N)c32)cc1OC (configuration not stated)	8	17	23µM*	-4%	16µM*	?
CCOC(=O)c1ccc(NC(=O)c2csnn2)cc1	2	.	-3%	0%	-30%	.
COc1ccc(CN(C)C(=O)C2CCN(C(=O)Nc3ccccc3)CC2)cc1	-15	-11	-5%	-1%	-4%	-11
Cc1cc2c(cc1C)-n1nnnc1C(N1CCN(C(=O)OCc3ccccc3)CC1)C(=O)N2 (configuration not stated)	6	24	6.5µM*	-2%	5.8µM*	-4
Cc1ccc(N2C(=O)CCSC23C(=O)N(Cc2ccccc2)c2ccccc23)cc1 (configuration not stated)	5	.	?	1%	16µM*	.
Cc1ccc(NC(=O)NC(=O)N(C(C)C)S(C)(=O)=O)nc1	4	8	-2%	35µM*	1%	4
CCOC(=O)c1ccccc1NC(=O)COC(=O)C1CC(=O)N(CCc2ccccc2)C1 (configuration not stated)	1	-9	-23%	-4%	?	7
CC(=O)c1ccc(NC(=O)CCCc2nc(-c3cccc(C)c3)no2)cc1	2	.	-29%	1%	21µM*	.
CCn1cc(C(=O)O)c(=O)c2cc(F)c(N/N=C/c3ccccc3)cc21	5	9	?	-16%	13µM*	0
CC(Sc1nnc(-c2ccc(Cl)cc2)n1N)C(=O)NCC1CCCO1 (configuration not stated)	6	13	-1%	0%	7%	6
CCn1c(=O)c2cc(C(=O)NCCCN3CCN(c4ccc(F)cc4)CC3)sc2c2ccccc21	-13	.	18µM*	-10%	6.5µM*	.
